This passage reports Potency results from PubChem BioAssay (Tox21).

Inconclusive results are not listed. Active and inactive are the calls of the source. Unless noted, calls come from the whole dose curve.

Assay [1] is described as follows: Nuclear factor erythroid 2-related factor 2/antioxidant responsive element (Nrf2/ARE) small molecule agonists: luciferase reporter gene qHTS assay in human keratinocytes (AID 1919969). Note: nearly all actives have a fitted effect of over 35% in size. Note: potency is the fitted concentration of half-maximal effect. Background: In a reporter assay the amount or activity of a reporter protein is the signal.
The target in assay [2] is Gonadotropin-releasing hormone receptor (Homo sapiens) (UniProt P30968). In words: Human gonadotropin-releasing hormone receptor (GnRHR) small molecule agonists, calcium flux assay in GnRHR-HEK293 cells (AID 1920063). Note: nearly all actives have a fitted effect of over 35% in size. Note: potency is the fitted concentration of half-maximal effect. In outline:
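GnRHR-HEK293, 1500 cells/well, 18 h 37 C/5% CO2; Ca dye 1 h 37 C; cpd pinned (DMSO), agonist mode; kinetic FL 480/540, 3 min, 1 s reads; 15 conc, n=3.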
A general note: A change in cytosolic calcium serves as a functional read-out for many receptors and channels.

The target in assay [3] is KiSS-1 receptor (Homo sapiens) (UniProt Q969F8). In words: Human kisspeptin (KISS1R) small molecule agonists, calcium flux assay in KISS1R-HEK293 cells (AID 1920064; active = well fitted activation curve with a large enough effect in the repeat runs). In outline:
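Stable human KISS1R HEK293 line; 18 h plating, 37 C/5% CO2; calcium dye 1 h 37 C; compound pin transfer; kinetic fluorescence Ex/Em 480/540, 3 min.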

Assay [4] can be described thus: G protein-coupled receptor (GPCR) small molecule agonists, calcium flux assay: HEK293 wild type cell line counter screen (AID 1920065). In outline: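 Kinetic fluorescence at Ex/Em 480/540, recorded every second over 3 min, served as the read-out after compound addition. Each compound was tested at 15 concentrations in triplicate on cells pre-loaded with calcium dye for 1 h.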

A short description of assay [5]: p53 small molecule agonists, cell-based qHTS assay with human liver microsomes (AID 1963577). In outline:
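Fluorescence of the beta-lactamase reporter in p53RE-bla cells, detected with LiveBLAzer substrate (2 h, room temperature, dark), served as the read-out after 16 h compound exposure at 37 C with human liver microsomes and NADPH, each 0.5 mg/mL final.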
For orientation: qHTS replaces the single test concentration by a dilution series.

A short description of assay [6]: p53 small molecule agonists, cell-based qHTS assay with rat liver microsomes (AID 1963578). In outline: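 Cells carrying a p53 response element–beta-lactamase reporter were plated and rested 5 h, then dosed with compound in DMSO plus rat liver microsomes and NADPH, each at 0.5 mg/mL final. After 16 h at 37 C, LiveBLAzer substrate was added for 2 h.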
The nature of assay [7]: p53 small molecule agonists, cell-based qHTS assay with rat liver microsomes: qHTS cell viability counter screen (AID 1963580). Note: nearly all actives have a fitted effect of over 45% in size. In outline: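 p53RE-bla HCT-116 cells were exposed 16 h at 37 C to compounds with rat liver microsomes (0.5 mg/mL) and NADPH (0.5 mg/mL). Viability was measured in the same wells as ATP content by CellTiter-Glo luminescence.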
Assay [8] in a line: p53 small molecule agonists, cell-based qHTS assay: qHTS cell viability counter screen (AID 1963581). Note: nearly all actives have a fitted effect of over 45% in size. In outline:
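HCT-116 p53RE-bla cells, 4,000/well, plated 5 h before compound pin transfer; 16 h at 37 C; bla substrate 2 h RT; then CellTiter-Glo, 30 min RT, luminescence.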

Assay [9] can be described thus: p53 small molecule agonists, cell-based qHTS assay (AID 1963582; active = well fitted activation curve with a large enough effect in the signal ratio in the repeat runs, not every such curve was filed as active; the % refers to the signal ratio). In outline:
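Reporter line: p53RE-bla. Pre-incubation 5 h, 37 C, 5% CO2; compound (DMSO, pin tool) 16 h, 37 C; B/G FRET substrate 2 h RT; fluorescence intensity read.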

Assay [10] concerns the target 5-hydroxytryptamine receptor 2A (Homo sapiens) (UniProt P28223). In words: 5-hydroxytryptamine receptor 2A (HTR2A) small molecule antagonists, cell-based qHTS assay (AID 1963586). Note: nearly all actives have a fitted effect of over 45% in size. Note: potency is the fitted concentration of half-maximal effect. In outline: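 Antagonist-mode intracellular calcium assay: DOI (4 nM) added after 5 min compound pre-incubation at room temperature to dye-loaded HTR2A-CHO cells. Fluorescence followed for 3 min, sampled every second.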

The target is the same in assay [11]. As to the kind of experiment: 5-hydroxytryptamine receptor 2A (HTR2A) small molecule agonists, cell-based qHTS assay (AID 1963587). Note: nearly all actives have a fitted effect of over 30% in size. Note: potency is the fitted concentration of half-maximal effect. In outline: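 CHO cells stably expressing human HTR2A, plated 18 h, loaded with calcium dye 1 h at 37 C. Agonist mode: compounds added and intracellular calcium fluorescence recorded kinetically for 2 min at 1 sec intervals.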
Assay [12] deals with Muscarinic acetylcholine receptor M1 (Homo sapiens) (UniProt P11229). In words: Cholinergic receptor muscarinic 1 (CHRM1) small molecule antagonists, cell-based qHTS assay (AID 1963588). Note: nearly all actives have a fitted effect of over 40% in size. In outline: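 CHRM1-CHO calcium-flux assay, antagonist mode. Cells were seeded 18 h, dye-loaded 1 h at 37 C and given compound for 5 min at RT, then acetylcholine was added at 50nM. FDSS fluorescence was read 3 min; 15 concentrations, three runs.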

Assay [13] has the same target. In words: Cholinergic receptor muscarinic 1 (CHRM1) small molecule agonists, cell-based qHTS assay (AID 1963589). Note: nearly all actives have a fitted effect of over 35% in size. In outline:
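Human M1 in stable CHO line; 18 h plating, 1 h dye load 37 C; cpd added (agonist mode); Ca2+ fluorescence kinetic read, 1 s intervals; 15 conc, 3 runs.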

The nature of assay [14]: cAMP Responsive Elements (CRE) small molecule agonists, cell-based qHTS assay (AID 1963590). In outline:
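HEK 293T CRE-bla, 2,000 cells/well, 18 h preincubation 37 C/5% CO2; cpds (DMSO) pinned, 3 h; LiveBLAzer B/G FRET substrate, 2 h RT.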

A short description of assay [15]: cAMP Responsive Elements (CRE) small molecule antagonists, cell-based qHTS assay (AID 1963591; active = well fitted inhibition curve with a large enough effect in the signal ratio in the repeat runs, not every such curve was filed as active; the % refers to the signal ratio). In outline:
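Beta-lactamase reporter read by FRET substrate (LiveBLAzer B/G) after 2 h at room temperature. CRE-bla HEK293T cells had received compound plus 0.25 uM (final) NKH477 for 3 h at 37 °C.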

Assay [16] concerns the target Beta-2 adrenergic receptor (Homo sapiens) (UniProt P07550). In words: Adrenergic beta2 receptor (ADRB2) small molecule agonists, cell-based qHTS assay (AID 1963593).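 Note: CHO cells stably overexpressing human ADRB2.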 In outline:
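CHO cells stably over-expressing ADRB2 were plated overnight at 37C, then dosed with compounds plus a stimulation mix containing 100uM IBMX and 25uM Ro-20-1724 for 0.5hr at room temperature. cAMP was measured by HTRF competition, 1hr.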

The target of assay [17] is D(2) dopamine receptor (Homo sapiens) (UniProt P14416). In words: Dopamine D2 receptor (DRD2) small molecule agonists, cell-based qHTS assay (AID 1963594). Note: nearly all actives have a fitted effect of over 35% in size. In outline:
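HEK293 cells stably expressing human DRD2, pre-treated with PDE inhibitor Ro20-1724 (0.1 mM final) and compound 10 min at room temperature, then stimulated with NKH477 (200nM […]) for 30 min. cAMP read by HTRF (665/620 nm).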

Assay [18] has the same target. As to the kind of experiment: Dopamine D2 receptor (DRD2) small molecule antagonists, cell-based qHTS assay (AID 1963595; active = well fitted inhibition curve with a large enough effect in the signal ratio in the repeat runs, with a control signal flat; the % refers to the signal ratio). In outline: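 In this cell-based antagonist screen, compounds act for 10 min at room temperature before a 30 min challenge with 12 nM quinpirole and 200 nM NKH477. cAMP is quantified by HTRF competition in DRD2-HEK293 cells containing 0.1 mM Ro20-1724.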

Assay [19] concerns the target Beta-2 adrenergic receptor (Homo sapiens) (UniProt P07550). As to the kind of experiment: Adrenergic beta2 receptor (ADRB2) small molecule antagonists, cell-based qHTS assay (AID 1963592). Note: nearly all actives have a fitted effect of over 50% in size. Note: potency is the fitted concentration of half-maximal effect. In outline:
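Cells (CHO, stable ADRB2 overexpression) incubated 18-20hr at 37C; compounds added from DMSO; agonist mix (1nM isoproterenol, 100uM IBMX, 25uM Ro-20-1724) added; 0.5hr RT; d2-cAMP and anti-cAMP-cryptate added; 1hr RT; 665/615 nm read.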

Assay [20] can be described thus: p53 small molecule agonists, cell-based qHTS assay with human liver microsomes: qHTS cell viability counter screen (AID 1963579). Note: nearly all actives have a fitted effect of over 45% in size. In outline: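 Cytotoxicity counter screen: p53RE-bla, 4,000 cells/well; 5 h settle, 37 C/5% CO2; cpd + HLM 0.5 mg/mL + NADPH 0.5 mg/mL (final); 16 h, 37 C; CellTiter-Glo, 30 min RT, luminescence.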

Chain of Gonadotropin-releasing hormone receptor (Homo sapiens) (P30968 whole entry, looked up): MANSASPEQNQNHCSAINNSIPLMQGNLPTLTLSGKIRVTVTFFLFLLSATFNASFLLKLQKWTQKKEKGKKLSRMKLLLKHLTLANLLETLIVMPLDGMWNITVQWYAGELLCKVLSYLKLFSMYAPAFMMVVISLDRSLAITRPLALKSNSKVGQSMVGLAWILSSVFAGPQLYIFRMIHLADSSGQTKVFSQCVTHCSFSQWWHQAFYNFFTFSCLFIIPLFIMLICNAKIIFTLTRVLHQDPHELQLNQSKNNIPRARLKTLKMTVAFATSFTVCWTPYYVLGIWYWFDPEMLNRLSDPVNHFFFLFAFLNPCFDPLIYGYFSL
Chain of KiSS-1 receptor (Homo sapiens) (Q969F8 whole entry, looked up): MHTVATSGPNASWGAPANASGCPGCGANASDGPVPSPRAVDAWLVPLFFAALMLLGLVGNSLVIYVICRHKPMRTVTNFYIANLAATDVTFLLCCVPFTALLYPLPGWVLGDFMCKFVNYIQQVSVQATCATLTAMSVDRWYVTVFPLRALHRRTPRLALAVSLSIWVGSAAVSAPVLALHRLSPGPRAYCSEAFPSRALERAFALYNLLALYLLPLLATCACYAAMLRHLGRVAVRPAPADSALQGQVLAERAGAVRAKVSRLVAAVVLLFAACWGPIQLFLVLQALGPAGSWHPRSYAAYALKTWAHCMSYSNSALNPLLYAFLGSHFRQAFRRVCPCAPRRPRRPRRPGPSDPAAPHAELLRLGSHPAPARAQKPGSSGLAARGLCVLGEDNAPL
Chain of Muscarinic acetylcholine receptor M1 (Homo sapiens) (P11229 whole entry, looked up): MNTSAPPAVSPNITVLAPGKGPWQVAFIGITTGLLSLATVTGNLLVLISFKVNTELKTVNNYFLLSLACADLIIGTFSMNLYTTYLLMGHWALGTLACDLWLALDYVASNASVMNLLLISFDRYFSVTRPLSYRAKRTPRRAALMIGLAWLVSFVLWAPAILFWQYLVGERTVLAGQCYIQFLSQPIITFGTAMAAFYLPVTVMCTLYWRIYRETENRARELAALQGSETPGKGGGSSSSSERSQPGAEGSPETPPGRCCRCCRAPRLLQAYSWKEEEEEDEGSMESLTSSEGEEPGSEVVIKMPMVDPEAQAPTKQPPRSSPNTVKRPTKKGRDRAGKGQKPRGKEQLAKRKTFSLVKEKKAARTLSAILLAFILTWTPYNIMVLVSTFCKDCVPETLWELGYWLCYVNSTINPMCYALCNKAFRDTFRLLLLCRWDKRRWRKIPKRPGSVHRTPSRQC
Chain of 5-hydroxytryptamine receptor 2A (Homo sapiens) (P28223 whole entry, looked up): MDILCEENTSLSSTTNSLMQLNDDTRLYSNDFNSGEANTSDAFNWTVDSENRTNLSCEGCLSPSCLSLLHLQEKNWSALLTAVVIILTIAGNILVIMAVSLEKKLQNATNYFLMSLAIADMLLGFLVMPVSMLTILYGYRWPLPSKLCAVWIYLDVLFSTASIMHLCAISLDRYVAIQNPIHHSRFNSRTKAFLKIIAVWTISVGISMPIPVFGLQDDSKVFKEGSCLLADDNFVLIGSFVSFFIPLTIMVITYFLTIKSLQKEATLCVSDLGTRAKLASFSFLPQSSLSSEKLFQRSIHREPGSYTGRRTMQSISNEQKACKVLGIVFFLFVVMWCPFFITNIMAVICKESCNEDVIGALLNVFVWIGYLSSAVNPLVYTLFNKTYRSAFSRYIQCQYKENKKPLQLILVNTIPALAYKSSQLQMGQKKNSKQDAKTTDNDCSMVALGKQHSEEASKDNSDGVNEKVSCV
Chain of Beta-2 adrenergic receptor (Homo sapiens) (P07550 whole entry, looked up): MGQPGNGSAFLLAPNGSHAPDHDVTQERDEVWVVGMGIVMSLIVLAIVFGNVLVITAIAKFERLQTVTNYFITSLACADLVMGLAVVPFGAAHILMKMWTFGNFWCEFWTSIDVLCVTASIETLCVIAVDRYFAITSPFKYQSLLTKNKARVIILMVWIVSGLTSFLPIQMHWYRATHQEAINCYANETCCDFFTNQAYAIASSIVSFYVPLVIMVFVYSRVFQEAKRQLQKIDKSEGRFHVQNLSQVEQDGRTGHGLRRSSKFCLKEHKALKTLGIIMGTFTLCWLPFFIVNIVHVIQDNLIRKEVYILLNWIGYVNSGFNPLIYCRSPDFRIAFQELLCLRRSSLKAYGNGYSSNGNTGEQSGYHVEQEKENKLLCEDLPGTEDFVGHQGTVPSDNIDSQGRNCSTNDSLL
Chain of D(2) dopamine receptor (Homo sapiens) (P14416 whole entry, looked up): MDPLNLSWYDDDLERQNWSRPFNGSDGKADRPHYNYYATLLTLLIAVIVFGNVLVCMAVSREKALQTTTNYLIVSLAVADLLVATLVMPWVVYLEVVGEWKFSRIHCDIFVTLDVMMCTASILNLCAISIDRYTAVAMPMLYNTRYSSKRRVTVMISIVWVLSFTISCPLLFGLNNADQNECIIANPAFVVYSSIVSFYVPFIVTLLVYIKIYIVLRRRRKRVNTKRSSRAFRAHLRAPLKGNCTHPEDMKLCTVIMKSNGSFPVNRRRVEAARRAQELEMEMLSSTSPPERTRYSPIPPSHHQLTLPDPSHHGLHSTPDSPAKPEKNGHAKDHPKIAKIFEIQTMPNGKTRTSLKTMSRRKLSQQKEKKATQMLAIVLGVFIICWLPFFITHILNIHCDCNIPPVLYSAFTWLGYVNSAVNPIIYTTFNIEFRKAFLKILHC

As to `Nc1ccc([N+](=O)[O-])cc1Cl`, the Potency entry in assay [1], in assay [2], in assay [3], in assay [4], in [5] and in [6] was “inactive” each time. Besides, the Potency entry in [7], in [8], in assay [9], in assay [10], in assay [11] and in assay [12] was “inactive” in each case. The Potency result in assay [13], in assay [14], in assay [15], in [16], in assay [17] and in assay [18] was “inactive” throughout.
As for `NC(=O)CS(=O)C(c1ccccc1)c1ccccc1` (stereo not given), the Potency entry in assay [1], in [2], in assay [3], in assay [4], in assay [6] and in assay [7] was “inactive” in each case. Further, the Potency result in assay [8], in assay [9], in [14], in assay [15], in assay [19] and in assay [17] was “inactive” in each case. Also, the Potency entry in assay [18] was “inactive”.
Regarding `COc1ccccc1N1CCNCC1`, the Potency entry in assay [1], in assay [2], in [3], in assay [4], in assay [5] and in assay [6] was “inactive” in each case. The Potency result in assay [7], in assay [8], in [9], in [12], in assay [13] and in [14] was “inactive” each time. In assay [18], the Potency result was “inactive”. Also, the Potency in assay [10] was 729 nM (active); in [11], 1.69 µM (active); in assay [19] it was 13.3 µM (active).
As for `CC(C)(Cl)[N+](=O)[O-]`, the Potency entry in [1], in [2], in assay [3], in assay [4], in assay [6] and in assay [20] was “inactive” throughout. Also, the Potency result in [7], in assay [8], in assay [9], in [11], in [12] and in assay [13] was “inactive” throughout. The Potency result in [14], in assay [19], in assay [17] and in assay [18] was “inactive” in each case.
Turning to `O=S1OC[C@@H]2[C@H](CO1)[C@]1(Cl)C(Cl)=C(Cl)[C@@]2(Cl)C1(Cl)Cl` (stereo not given in full), in [1], the Potency is 24.3 µM (active). In addition, the Potency entry in assay [2], in [3], in assay [4], in [5], in assay [6] and in [7] was “inactive” each time. The Potency entry in assay [8], in assay [10], in [11], in [12], in [13] and in [19] was “inactive” in each case. Further, the Potency result in assay [17] was “inactive”.
As to `Cc1cc(C(C)(C)c2cc(C)c(O)c(C)c2)cc(C)c1O`, the Potency result in assay [1], in [3], in assay [4], in assay [5], in assay [6] and in [12] was “inactive” in each case. The Potency result in assay [16] and in [17] was “inactive” in each case. Moreover, the Potency in assay [2] was 33.5 µM (active); in [11], 23.7 µM (active).
For `Nc1ccc(N=Nc2ccccc2)cc1`, in [1], the Potency is 10.9 µM (active). Further, the Potency result in assay [2], in [3], in assay [4], in assay [5], in assay [6] and in [7] was “inactive” each time. The Potency entry in [9], in assay [10], in assay [12], in [13] and in [18] was “inactive” each time.
With `Clc1ccc(CCC(Cn2ccnc2)Sc2c(Cl)cccc2Cl)cc1` (stereo not given), in [1], the Potency is 13.3 µM (active). The Potency result in assay [2], in assay [3], in assay [4], in [6], in assay [20] and in assay [7] was “inactive” throughout. The Potency result in assay [11], in [12], in assay [13] and in assay [19] was “inactive” in each case.
